Experimental data from PubChem BioAssay AID651919 (Sanford-Burnham Center for Chemical Genomics, 2012).
Values joined by “and” are separate entries in the source; they are usually repeats but may differ in a detail not shown here. Equal entries are not always repeated.

Target: C-X-C chemokine receptor type 6 (Homo sapiens) (UniProt O00574)
Test: CXCR6 and CXCR5 receptor antagonist panel, profiling panel, selectivity assay for CXCR6 antagonist project, cell-based, CHO-K1 PathHunter beta-arrestin, luminescence, set 4 (AID 651919)
Conditions: run 2, at 79 µM (top of the series)

Chain of C-X-C chemokine receptor type 6 (Homo sapiens) (O00574 whole entry, looked up): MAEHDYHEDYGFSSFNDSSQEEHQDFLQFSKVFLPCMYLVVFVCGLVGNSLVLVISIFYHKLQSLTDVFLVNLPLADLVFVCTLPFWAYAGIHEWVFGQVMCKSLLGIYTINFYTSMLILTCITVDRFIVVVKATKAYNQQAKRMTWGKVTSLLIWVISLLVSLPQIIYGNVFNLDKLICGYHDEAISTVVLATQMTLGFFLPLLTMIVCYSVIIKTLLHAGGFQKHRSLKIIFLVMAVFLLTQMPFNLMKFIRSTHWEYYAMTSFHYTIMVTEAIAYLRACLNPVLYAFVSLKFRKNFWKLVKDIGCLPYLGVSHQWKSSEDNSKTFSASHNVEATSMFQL

| SMILES | inhibition |
| --- | --- |
| COc1ccc(NC(=O)CN2C3CCCC2CC(NC(=O)c2cc(OC)cc(OC)c2)C3)cc1 (centres undefined) | -0.62% |
| COc1ccccc1NC(=O)CN1C2CCCC1CC(NC(=O)c1cc(OC)c(OC)c(OC)c1)C2 (centres undefined) | 98.2% |
| Cc1ccc(NC(=O)CN2C3CCCC2CC(NC(=O)c2ccc4c(c2)OCO4)C3)cc1 (centres undefined) | 5.62% |
| COc1cccc(C(=O)NC2CC3CCCC(C2)N3CC(=O)Nc2ccc(Cl)cc2)c1 (centres undefined) | -8.76% |
| COc1ccc(NC(=O)CN2C3CCCC2CC(NC(=O)c2ccc(OC)cc2)C3)cc1 (centres undefined) | 4.54% |
| O=C(CN1C2CCCC1CC(NC(=O)c1ccc3c(c1)OCO3)C2)Nc1ccc(Cl)cc1 (centres undefined) | -3.16% |
| COc1cc(OC)cc(C(=O)NC2CC3CCCC(C2)N3CC(=O)Nc2ccc(Cl)cc2)c1 (centres undefined) | -8.8% |
| COc1cc(C(=O)NC2CC3CCCC(C2)N3CC(=O)Nc2ccc(Cl)cc2)cc(OC)c1OC (centres undefined) | 90.4% |
| COc1cc(OC)cc(C(=O)NC2CC3CCCC(C2)N3CC(=O)Nc2ccc(F)cc2)c1 (centres undefined) | -4.2% |
| COc1ccc(NC(=O)CN2C3CCCC2CC(NC(=O)c2cccc(OC)c2)C3)cc1 (centres undefined) | -0.0157% |
| COc1ccc(C(=O)NC2CC3CCCC(C2)N3CC(=O)Nc2ccc(F)cc2)cc1 (centres undefined) | -0.539% |
| COc1ccc(C(=O)NC2CC3CCCC(C2)N3CC(=O)Nc2ccc(C)cc2)cc1OC (centres undefined) | 4.86% |
| COc1cc(C(=O)NC2CC3CCCC(C2)N3CC(=O)Nc2ccc(F)cc2)cc(OC)c1OC (centres undefined) | 81.3% |
| COc1cc(OC)cc(C(=O)NC2CC3CCCC(C2)N3CC(=O)Nc2ccccc2)c1 (centres undefined) | 3.13% |
| O=C(CN1C2CCCC1CC(NC(=O)c1ccc3c(c1)OCO3)C2)Nc1ccccc1 (centres undefined) | 5.06% |
| O=C(CN1C2CCCC1CC(NC(=O)c1ccccc1)C2)Nc1ccccc1 (centres undefined) | 7.76% |
| COc1ccc(NC(=O)CN2C3CCCC2CC(NC(=O)c2ccc(OC)c(OC)c2)C3)cc1 (centres undefined) | -3.76% |

| SMILES | inhibition |
| --- | --- |
| COc1ccc(C(=O)NC2CC3CCCC(C2)N3CC(=O)Nc2ccccc2)cc1 (centres undefined) | 8.56% |
| COc1ccc(C(=O)NC2CC3CCCC(C2)N3CC(=O)Nc2ccccc2)cc1OC (centres undefined) | 30.3% |
| COc1cccc(C(=O)NC2CC3CCCC(C2)N3CC(=O)Nc2ccc(C)cc2)c1 (centres undefined) | 3.25% |
| COc1cc(C(=O)NC2CC3CCCC(C2)N3CC(=O)Nc2ccccc2)cc(OC)c1OC (centres undefined) | 94% and 90.4% |
| COc1ccc(C(=O)NC2CC3CCCC(C2)N3CC(=O)Nc2ccc(Cl)cc2)cc1OC (centres undefined) | 14.6% |
| COc1ccc(CN2C3CCCC2CC(NC(=O)c2cc(OC)c(OC)c(OC)c2)C3)cc1 (centres undefined) | 56.8% |
| COc1cccc(C(=O)NC2CC3CCCC(C2)N3CC(=O)Nc2ccc(F)cc2)c1 (centres undefined) | 2.48% |
| O=C(CN1C2CCCC1CC(NC(=O)c1ccc3c(c1)OCO3)C2)Nc1ccc(F)cc1 (centres undefined) | -2.79% |
| COc1cc(C(=O)NC2CC3CCCC(C2)N3CC(=O)Nc2ccc(C)cc2)cc(OC)c1OC (centres undefined) | 77.6% |
| COc1ccc(C(=O)NC2CC3CCCC(C2)N3CC(=O)Nc2ccc(Cl)cc2)cc1 (centres undefined) | -10.3% |
| COc1cc(OC)cc(C(=O)NC2CC3CCCC(C2)N3CC(=O)Nc2ccc(C)cc2)c1 (centres undefined) | 55.4% |
| COc1cc(C(=O)NC2CC3CCCC(C2)N3CC(=O)Nc2ccccc2Cl)cc(OC)c1OC (centres undefined) | 100% and 99.1% |
| COc1ccc(C(=O)NC2CC3CCCC(C2)N3CC(=O)Nc2ccc(C)cc2)cc1 (centres undefined) | 6.15% |
| COc1ccc(NC(=O)CN2C3CCCC2CC(NC(=O)c2cc(OC)c(OC)c(OC)c2)C3)cc1 (centres undefined) | 61.4% |
| COc1cccc(C(=O)NC2CC3CCCC(C2)N3CC(=O)Nc2ccccc2)c1 (centres undefined) | 8.64% |
| COc1ccc(NC(=O)CN2C3CCCC2CC(NC(=O)c2ccc4c(c2)OCO4)C3)cc1 (centres undefined) | 4.54% |
| COc1ccc(C(=O)NC2CC3CCCC(C2)N3CC(=O)Nc2ccc(F)cc2)cc1OC (centres undefined) | 29.3% |
